Compounds with a hit are over-represented: about 3.4% of the library has one in this group of screens.
PP1 counter – blocks human PP1-alpha phosphatase, a PP5 counter-screen; inhibition, % at 6.7 µM; 0.9% of 320,000 active; purified PP1alpha, OMFP fluorescence; P62136;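 active means inhibition above the mean inhibition of all tested compounds plus 3 SD, computed separately for each screening campaign, cut at about 15% in these data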
Target sequence (P62136 whole entry, looked up): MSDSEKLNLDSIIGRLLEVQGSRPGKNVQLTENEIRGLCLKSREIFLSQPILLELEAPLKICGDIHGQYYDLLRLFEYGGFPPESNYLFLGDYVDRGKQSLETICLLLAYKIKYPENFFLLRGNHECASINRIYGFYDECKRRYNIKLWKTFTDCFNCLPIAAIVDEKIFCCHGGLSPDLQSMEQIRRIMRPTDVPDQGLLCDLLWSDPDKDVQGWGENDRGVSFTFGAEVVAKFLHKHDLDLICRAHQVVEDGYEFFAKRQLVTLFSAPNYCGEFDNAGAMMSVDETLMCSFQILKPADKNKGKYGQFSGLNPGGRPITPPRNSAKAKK
PAFAH2 FP inh – inhibitors of human PAFAH2; Q99487; recombinant PAFAH2, FP-rhodamine activity probe, fluorescence polarization; inhibition, % at 3.39 µM; 0.99% of 340,000 active;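 active means inhibition above the mean over all tested compounds plus 3 SD, cut at about 30% in these data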;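 further: inhibitors block probe labeling of enzyme so polarization drops; 0% = enzyme with DMSO and 100% = wells lacking PAFAH2 protein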
pPAFAH inh – inhibitors of human plasma PAF acetylhydrolase (pPAFAH). 1.5% of 330,000 active. Q13093. inhibition, % at 3.39 µM. AID 463082. recombinant pPAFAH, FP-rhodamine probe fluorescence polarization;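 active means inhibition above the mean inhibition across the screen plus 3 SD, cut at about 25% in these data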;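 further: inhibitors block binding of the rhodamine activity-based probe so polarization drops; 0% = enzyme with DMSO and 100% = wells lacking pPAFAH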
PP5 primary – inhibitors of human protein phosphatase 5 (PP5); P53041; purified PP5c, OMFP substrate fluorescence; inhibition, % at 6.7 µM; 0.18% of 320,000 active; AID 1987;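 active means inhibition above the campaign's mean inhibition across all tested compounds plus 3 SD, cut at about 9.5% in these data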;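 further: 0% = DMSO only and 100% = 100 µM cantharidin control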
PAFAH1B2 FP inh – inhibitors of human PAFAH1B2. recombinant PAFAH1B2, FP-rhodamine activity probe, fluorescence polarization. P68402. 1.2% of 340,000 active. inhibition, % at 3.39 µM;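 active means inhibition above the mean of all tested compounds plus 3 SD, cut at about 24% in these data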;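 further: 0% = enzyme with DMSO and 100% = wells lacking PAFAH1B2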
PAFAH1B3 FP inh – blocks human PAF acetylhydrolase 1B catalytic subunit 3. Q15102. recombinant PAFAH1B3, FP-rhodamine probe, fluorescence polarization. inhibition, % at 3.39 µM. 0.28% of 340,000 active. AID 492972;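 active means inhibition above the screen-wide average of all tested compounds plus 3 SD, cut at about 25% in these data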;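 further: 0% = enzyme with DMSO only and 100% = wells lacking PAFAH1B3 protein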
PAFAH1B3 conf FP – PAFAH1B3 (human) inhibition, confirmed | inhibition, % at 3.39 µM | shares compounds with PAFAH1B3 FP inh | 30% of 390 active | recombinant PAFAH1B3, FP-Rh activity-based probe, fluorescence polarization;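 active means average inhibition over triplicate runs above the hit cutoff set in the earlier primary screen, cut at about 25% in these data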;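 further: 0% = enzyme with DMSO and 100% = wells lacking PAFAH1B3 protein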
Numbers without * were called inactive; . = no result given.

SMILES	PP1 counter	PAFAH2 FP inh	pPAFAH inh	PP5 primary	PAFAH1B2 FP inh	PAFAH1B3 FP inh	PAFAH1B3 conf FP
O=C(COc1ccccc1F)N1CCN(CCN2C(=O)c3cccc4cccc(c34)C2=O)CC1	-2	2	3	-1	2	28*	5
O=C(COc1ccccc1)N1CCN(CCN2C(=O)c3cccc4cccc(c34)C2=O)CC1	-3	1	2	1	-1	-7	.
CN1CC[C@@]2(C)c3cc(O)ccc3N(C)[C@@H]12	.	3	.	.	13	40*	5
O=C(O)CC1OCC=C2CN3CCC45c6ccccc6NC4C1C2CC35 (stereo unspecified)	-1	2	-8	0	-1	0	.
c1ccc(Cn2ccnc2)cc1	-3	-3	-1	0	3	1	.
COc1cc(/C=C2\C(=O)NC(=O)N(c3ccccc3)C2=O)c([N+](=O)[O-])cc1OC	.	7	.	.	3	5	.
COC(=O)C1=C(c2cccc(OCc3ccccc3)c2)C[C@@H]2CC[C@H]1N2C(=O)NCc1cc(C)oc1C(F)(F)F	6	-9	2	5	6	-2	.
COc1cc2c(cc1OC)-c1c(OC)c(OC)cc3c1[C@H](C2)N(C)CC3	-1	19	-1	1	11	34*	9
Nc1c(C(=O)NC2CCCC2)c2nc3ccccc3nc2n1CC1CCCO1 (stereo unspecified)	5	7	17	8	2	26*	15
CCCCCn1c(NC(=O)c2ccco2)c(C(=O)OCC)c2nc3ccccc3nc21	1	3	8	1	23	55*	50*

From PubChem BioAssay
